PubChem BioAssay (NCI)
This is part of a sample that, as a whole, favours compounds with a hit. Of some 83,000 tested, about 20% had one in any assay.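 Method: cells in 96-well plates; compound added at one concentration; 48 h incubation; percent growth measured; values under 10 scored active.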 Unmarked numbers belong to inactive results. Active and inactive are the calls of the source.

Legend:
Assay in all cases: NCI-60 one-dose screen, 48 h (100 = growth as untreated, 0 = no growth, -100 = all killed)
Details in all cases: 10 µM unless noted
SR leukemia = test system: SR leukemia
RPMI-8226 leukemia = test system: RPMI-8226 leukemia
OVCAR-5 ovarian = test system: OVCAR-5 ovarian
SK-OV-3 ovarian = test system: SK-OV-3 ovarian
IGROV1 ovarian = test system: IGROV1 ovarian
OVCAR-3 ovarian = test system: OVCAR-3 ovarian
HS 578T breast = test system: HS 578T breast
NCI/ADR-RES ovarian = test system: NCI/ADR-RES ovarian
T-47D breast = test system: T-47D breast
BT-549 breast = test system: BT-549 breast
MDA-MB-435 melanoma = test system: MDA-MB-435 melanoma
SW-620 colon = test system: SW-620 colon
MCF7 breast = test system: MCF7 breast
HCT-116 colon = test system: HCT-116 colon
HCC-2998 colon = test system: HCC-2998 colon
KM12 colon = test system: KM12 colon
OVCAR-8 ovarian = test system: OVCAR-8 ovarian
OVCAR-4 ovarian = test system: OVCAR-4 ovarian

SMILES	growth (SR leukemia)	growth (RPMI-8226 leukemia)	growth (OVCAR-5 ovarian)	growth (SK-OV-3 ovarian)	growth (IGROV1 ovarian)	growth (OVCAR-3 ovarian)	growth (HS 578T breast)	growth (NCI/ADR-RES ovarian)	growth (T-47D breast)	growth (BT-549 breast)	growth (MDA-MB-435 melanoma)	growth (SW-620 colon)	growth (MCF7 breast)	growth (HCT-116 colon)	growth (HCC-2998 colon)	growth (KM12 colon)	growth (OVCAR-8 ovarian)	growth (OVCAR-4 ovarian)
COc1ccc(C2CC(=O)Nc3c2c(C)nn3-c2nc3ccccc3[nH]2)cc1 (centres undefined)	-36% (active)	20.4%	112%	122%	12.6%	18.3%	61.7%	96.3%	111%	113%	99.9%	48.2%	91.6%	108%	112%	30.4%		
CC(=O)O[C@H]1CC[C@]2(C)[C@H]3CC[C@@H]4[C@H]5[C@H](C(C)C)CC[C@]5(C(=O)OCC(CO)(CO)N=C(N)N)CC[C@@]4(C)[C@]3(C)CC[C@H]2C1(C)C		4.55% (active)	99.1%	91.2%	24.3%	18.9%	93.7%	76.8%	44.6%	108%	22.6%	-71.5% (active)	4.01% (active)	-76.1% (active)	-60.9% (active)	17.4%	-31.9% (active)	87.9%
C=C1CC[C@@H]2[C@](C)(COC(C)=O)[C@H](OC(C)=O)CC[C@@]2(C)[C@@H]1CC(Nc1ccc(S(=O)(=O)Nc2nc(C)cc(C)n2)cc1)C1=CCOC1=O (some centres undefined)	22.2%	2.24% (active)	103%	112%	81.5%	44.8%	99.8%	66.6%	68.8%	71.9%	67%	40%	40.3%	39.2%		64.7%		65%
O=[N+]([O-])c1c(F)cccc1Nc1cccc(F)c1	102%		97.3%	114%	117%	109%	102%	110%	108%	118%	105%	108%	90.3%		102%	115%	102%	95.9%
COc1ncc(-c2ccc3ncnc(Nc4cccc(Cl)c4)c3c2)cc1NS(C)(=O)=O	50.6%	22.8%		-11.2% (active)	-45.5% (active)	26.9%	16.2%	51%	-6.68% (active)	25.3%	41.9%	50.2%	7.7% (active)		56.8%	55.3%		70.7%
Nc1c(C(=O)Nc2ccccc2Cl)sc2nc3c(cc12)CCCCCC3	13.2%		60.9%	43.9%	25.9%	21.5%	17.3%	35%	41.4%	39.8%	-16.1% (active)	34.3%	13.8%	19.2%		29.2%	48.8%	
COc1ccc(-c2cc(-c3ccc(N(C)C)cc3)nc(NC(=O)c3ccncc3)n2)cc1		93%	109%	117%	95.2%	98.8%	97.2%	96.6%	88.9%	104%	104%	98.7%	78%	94%	100%	97.8%	97.7%	122%
COc1cc(OC)c(/C=C/S(=O)(=O)Cc2cnc(OC)c(N)c2)c(OC)c1		29.1%	55.2%	11.9%	29.4%	-13.5% (active)	47.5%	7.65% (active)	15.6%	8.01% (active)	13.4%	22.8%	11.6%	3.33% (active)	17.5%	9.75% (active)	18.9%	50.3%
Nc1nc2ccc(-c3nc4ccc5[nH]ncc5c4c4c3CCC4)cc2s1		-49% (active)	47.6%	-21.7% (active)	21.4%	39.4%	7.12% (active)	27.8%	31.2%	47.1%	-35.5% (active)	6.95% (active)	13%	15.9%	50.9%	25.1%	28.6%	19.3%
COc1ccc(S(=O)(=O)NCCCNc2nccc(-c3c(-c4cccc(N)c4)nc4sccn34)n2)cc1		84%	134%	112%	87.1%	94.5%	93.9%	94.7%	63%	102%	70.2%	138%	69.3%	99.2%	144%	39.4%	93.5%	97.1%
CN(C)CCOc1ccc(-c2nc3ccc(-c4nc5ccc(N6CCN(C)CC6)cc5[nH]4)cc3[nH]2)cc1		35.5%	83%	69.5%	90%	94.9%	76.4%	108%	55.3%	74.2%	61.2%	66.3%	35.5%	48.3%	99%	57.3%	63.6%	68%
COc1ccc(-n2c(C)nc3c(c(C)nn3-c3ccccc3)c2=O)cc1		5.55% (active)	30.6%	45.1%	20.3%	-32.6% (active)	21.6%	-12.9% (active)	55.9%	9.9% (active)	4.94% (active)	23.1%	11.5%	3.27% (active)	16.6%	11.3%	6.61% (active)	36.8%
CCN1CCN(Cc2ccc(NC(=O)Nc3nc4ccc(Oc5ccnc(C(=O)NC)c5)cc4s3)cc2C(F)(F)F)CC1		-22.9% (active)	-40.6% (active)	-2.46% (active)	-12.2% (active)	-74.1% (active)	-38.6% (active)	-12.7% (active)	-27.9% (active)	-69.1% (active)	-36.5% (active)	-52.7% (active)	-39.3% (active)	-66.1% (active)	-33.6% (active)	-61.6% (active)	-18.6% (active)	-64.1% (active)
C=C1CCC2C3(C)COC(c4cccc(Cl)c4)OC3CCC2(C)C1/C=C/C1=CCOC1=O (centres undefined)		51.8%	84.3%	78.1%	88.9%	76.9%	96.1%	44%	27.7%	55.9%	79.4%	78.4%	42%	28.9%	39.9%	74.3%	71.5%	53.7%
COc1ccc(C(=O)/C=C/c2c[n+](=O)c3ccc(F)cc3n2[O-])cc1		109%	97.2%	106%	133%	102%	102%	101%	93.1%	103%	119%	109%	98.9%	103%	104%	113%	83.5%	106%
CC(C)CC(CC1=CCC2CC1C2(C)C)C1=C(O)C(C)(C)C(=O)C(C)(C)C1=O (centres undefined)		-26.4% (active)	22.7%	-12.6% (active)	39%	16.2%	6.67% (active)	7.18% (active)	4.63% (active)	-6.03% (active)	11%	14.2%	7.94% (active)	6.3% (active)	17.6%	9.6% (active)	5.12% (active)	32.5%
COc1ccc(C(=O)c2sc3nc4c(cc3c2N)CCCC4)cc1OC		10.4%	86.9%	71.6%	35.9%	20.6%	74%	19.7%	15.5%	24.1%	-9.21% (active)	34.6%	27.1%	19.4%	109%	26.9%	43.1%	60.7%
O=C(CCN1CCOCC1)Nc1ccc(Cn2nnc3c2C(=O)c2nnn(Cc4ccc(NC(=O)CCN5CCOCC5)cc4)c2C3=O)cc1		5.5% (active)	110%	95.4%	-19.8% (active)	-1.65% (active)	44.9%	109%	-3.09% (active)	29.6%	-76.2% (active)	30.7%	-56.3% (active)	-15.6% (active)	-7.48% (active)	43%	45.6%	-81.4% (active)
